The values that follow come from ChEMBL document CHEMBL1961873, “Compounds: GSK PKIS; Assays: Nanosyn kinase panel” (2012).

Test [1] addresses T1, Tyrosine-protein kinase ITK/TSK (Homo sapiens) (UniProt Q08881).
T1 sequence (whole entry): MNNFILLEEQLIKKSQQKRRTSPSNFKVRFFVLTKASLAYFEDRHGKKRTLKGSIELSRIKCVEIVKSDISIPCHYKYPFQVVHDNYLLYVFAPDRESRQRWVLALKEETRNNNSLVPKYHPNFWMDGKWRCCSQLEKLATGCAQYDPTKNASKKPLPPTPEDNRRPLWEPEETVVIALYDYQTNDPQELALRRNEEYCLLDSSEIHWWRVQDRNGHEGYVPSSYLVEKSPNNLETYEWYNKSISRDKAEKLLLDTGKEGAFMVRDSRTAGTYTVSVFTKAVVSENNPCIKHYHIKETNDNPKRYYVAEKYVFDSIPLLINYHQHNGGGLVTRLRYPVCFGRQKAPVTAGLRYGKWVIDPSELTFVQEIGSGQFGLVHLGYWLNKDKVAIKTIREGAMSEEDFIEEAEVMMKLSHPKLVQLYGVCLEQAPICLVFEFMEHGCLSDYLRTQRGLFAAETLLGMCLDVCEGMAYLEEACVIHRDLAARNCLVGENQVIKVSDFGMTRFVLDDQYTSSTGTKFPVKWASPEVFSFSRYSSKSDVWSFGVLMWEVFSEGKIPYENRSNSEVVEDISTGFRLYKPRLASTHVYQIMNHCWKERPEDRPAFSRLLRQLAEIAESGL
The settings on record: at 1 µM.

Test [2] concerns the target Tyrosine-protein kinase JAK1 (Homo sapiens) (UniProt P23458). The settings on record: at 0.1 µM.
Test [3] shares this target. The settings on record: at 1 µM.
For test [4], the target named is Tyrosine-protein kinase JAK2 (Homo sapiens) (UniProt O60674). The following applies: at 0.1 µM.
Sequence of Tyrosine-protein kinase JAK2 (Homo sapiens) (O60674 whole entry): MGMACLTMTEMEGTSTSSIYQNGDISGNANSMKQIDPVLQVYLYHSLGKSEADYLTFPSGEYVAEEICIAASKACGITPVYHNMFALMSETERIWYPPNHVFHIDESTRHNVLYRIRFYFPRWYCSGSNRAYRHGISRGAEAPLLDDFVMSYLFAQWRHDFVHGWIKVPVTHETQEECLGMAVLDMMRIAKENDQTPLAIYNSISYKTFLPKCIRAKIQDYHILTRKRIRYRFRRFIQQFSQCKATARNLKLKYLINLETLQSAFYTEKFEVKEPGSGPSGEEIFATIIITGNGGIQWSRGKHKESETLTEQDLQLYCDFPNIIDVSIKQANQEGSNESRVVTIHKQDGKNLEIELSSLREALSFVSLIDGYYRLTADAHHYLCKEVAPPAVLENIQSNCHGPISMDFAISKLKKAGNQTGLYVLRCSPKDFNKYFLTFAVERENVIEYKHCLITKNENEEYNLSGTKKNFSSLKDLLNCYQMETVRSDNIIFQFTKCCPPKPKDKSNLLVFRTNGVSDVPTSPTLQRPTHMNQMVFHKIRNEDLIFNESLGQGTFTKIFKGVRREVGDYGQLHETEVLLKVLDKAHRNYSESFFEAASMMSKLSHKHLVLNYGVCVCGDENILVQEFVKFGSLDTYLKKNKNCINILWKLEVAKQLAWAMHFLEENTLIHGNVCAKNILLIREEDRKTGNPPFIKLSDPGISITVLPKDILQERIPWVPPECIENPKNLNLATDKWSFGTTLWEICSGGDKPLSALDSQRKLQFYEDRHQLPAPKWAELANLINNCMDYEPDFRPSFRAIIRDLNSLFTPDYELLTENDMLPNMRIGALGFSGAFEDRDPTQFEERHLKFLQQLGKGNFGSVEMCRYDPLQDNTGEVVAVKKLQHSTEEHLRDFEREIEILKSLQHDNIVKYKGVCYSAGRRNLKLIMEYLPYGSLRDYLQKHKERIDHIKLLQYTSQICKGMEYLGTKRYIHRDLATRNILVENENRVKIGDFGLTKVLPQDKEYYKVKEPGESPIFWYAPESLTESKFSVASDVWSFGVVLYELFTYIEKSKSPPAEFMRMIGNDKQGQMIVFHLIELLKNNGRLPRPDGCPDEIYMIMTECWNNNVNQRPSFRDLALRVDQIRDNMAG
Test [5] shares this target. The settings on record: at 1 µM.
Test [6] deals with T2, Tyrosine-protein kinase JAK3 (Homo sapiens) (UniProt P52333).
T2 sequence (whole entry): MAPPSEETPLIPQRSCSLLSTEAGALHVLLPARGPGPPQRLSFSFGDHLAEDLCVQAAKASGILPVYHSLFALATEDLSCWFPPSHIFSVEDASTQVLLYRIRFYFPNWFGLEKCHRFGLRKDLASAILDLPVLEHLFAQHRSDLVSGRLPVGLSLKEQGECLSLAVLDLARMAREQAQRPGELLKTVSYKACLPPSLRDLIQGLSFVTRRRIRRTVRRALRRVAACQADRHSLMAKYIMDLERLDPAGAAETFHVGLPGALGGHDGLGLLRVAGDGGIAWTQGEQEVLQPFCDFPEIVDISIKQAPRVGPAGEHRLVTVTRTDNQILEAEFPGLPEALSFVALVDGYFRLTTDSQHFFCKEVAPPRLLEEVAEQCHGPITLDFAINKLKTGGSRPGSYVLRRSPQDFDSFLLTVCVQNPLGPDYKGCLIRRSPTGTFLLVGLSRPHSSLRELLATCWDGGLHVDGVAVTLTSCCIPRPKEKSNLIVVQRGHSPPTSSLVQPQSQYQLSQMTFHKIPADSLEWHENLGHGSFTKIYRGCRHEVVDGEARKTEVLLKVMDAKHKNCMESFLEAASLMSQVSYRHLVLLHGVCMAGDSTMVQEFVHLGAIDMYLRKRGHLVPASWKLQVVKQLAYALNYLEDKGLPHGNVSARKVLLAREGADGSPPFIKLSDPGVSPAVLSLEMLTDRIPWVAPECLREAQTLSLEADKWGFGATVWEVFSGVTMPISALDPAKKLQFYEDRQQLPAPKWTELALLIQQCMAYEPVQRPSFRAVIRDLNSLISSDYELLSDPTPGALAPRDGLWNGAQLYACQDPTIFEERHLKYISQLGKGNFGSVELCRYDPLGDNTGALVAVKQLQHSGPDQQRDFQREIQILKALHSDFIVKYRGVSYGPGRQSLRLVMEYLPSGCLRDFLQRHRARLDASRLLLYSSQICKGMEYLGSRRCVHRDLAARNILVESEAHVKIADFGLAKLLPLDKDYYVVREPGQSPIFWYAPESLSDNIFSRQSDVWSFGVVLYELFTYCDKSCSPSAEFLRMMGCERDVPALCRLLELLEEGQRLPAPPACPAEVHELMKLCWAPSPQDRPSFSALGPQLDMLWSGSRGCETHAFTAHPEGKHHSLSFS
The following applies: at 0.1 µM.

Test [7] deals with T2, Tyrosine-protein kinase JAK3 (Homo sapiens). The settings on record: at 1 µM.
For test [8], the target named is Vascular endothelial growth factor receptor 2 (Homo sapiens) (UniProt P35968). The following applies: at 0.1 µM.
Sequence of Vascular endothelial growth factor receptor 2 (Homo sapiens) (P35968 whole entry): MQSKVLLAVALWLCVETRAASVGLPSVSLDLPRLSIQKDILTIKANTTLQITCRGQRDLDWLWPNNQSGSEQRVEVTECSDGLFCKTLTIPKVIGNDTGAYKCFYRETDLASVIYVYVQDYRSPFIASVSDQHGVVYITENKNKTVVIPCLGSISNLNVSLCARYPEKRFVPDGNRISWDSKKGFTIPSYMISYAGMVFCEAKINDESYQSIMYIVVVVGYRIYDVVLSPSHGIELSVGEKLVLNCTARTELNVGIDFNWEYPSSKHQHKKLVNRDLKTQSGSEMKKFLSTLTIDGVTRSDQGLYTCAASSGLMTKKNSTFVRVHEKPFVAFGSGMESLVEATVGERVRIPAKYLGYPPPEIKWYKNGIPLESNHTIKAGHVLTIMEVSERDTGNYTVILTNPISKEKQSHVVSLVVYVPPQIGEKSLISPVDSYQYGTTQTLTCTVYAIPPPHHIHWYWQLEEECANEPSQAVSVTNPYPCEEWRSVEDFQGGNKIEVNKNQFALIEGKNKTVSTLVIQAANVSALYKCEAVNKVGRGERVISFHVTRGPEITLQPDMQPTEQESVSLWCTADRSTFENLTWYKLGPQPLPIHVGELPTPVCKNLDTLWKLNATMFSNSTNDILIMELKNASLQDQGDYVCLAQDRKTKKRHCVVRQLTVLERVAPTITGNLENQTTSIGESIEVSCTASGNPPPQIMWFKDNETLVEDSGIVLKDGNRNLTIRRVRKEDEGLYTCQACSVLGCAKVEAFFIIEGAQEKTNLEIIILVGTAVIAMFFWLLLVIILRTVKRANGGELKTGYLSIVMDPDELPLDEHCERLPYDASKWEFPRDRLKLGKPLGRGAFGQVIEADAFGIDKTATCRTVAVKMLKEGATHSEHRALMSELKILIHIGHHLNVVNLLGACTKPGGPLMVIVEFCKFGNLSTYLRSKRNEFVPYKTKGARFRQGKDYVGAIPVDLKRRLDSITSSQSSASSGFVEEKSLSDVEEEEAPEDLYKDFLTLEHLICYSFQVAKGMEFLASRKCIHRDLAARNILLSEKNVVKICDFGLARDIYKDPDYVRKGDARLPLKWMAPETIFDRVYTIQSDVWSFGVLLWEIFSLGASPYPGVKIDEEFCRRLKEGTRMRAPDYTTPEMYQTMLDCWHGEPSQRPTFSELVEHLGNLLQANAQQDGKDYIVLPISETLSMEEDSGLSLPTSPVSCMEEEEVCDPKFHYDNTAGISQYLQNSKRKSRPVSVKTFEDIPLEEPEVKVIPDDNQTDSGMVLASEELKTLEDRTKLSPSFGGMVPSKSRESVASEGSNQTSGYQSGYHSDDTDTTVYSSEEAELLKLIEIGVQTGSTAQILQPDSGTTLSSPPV
Test [9] shares this target. The settings on record: at 1 µM.
The target in test [10] is Mast/stem cell growth factor receptor Kit (Homo sapiens) (UniProt P10721). The settings on record: at 0.1 µM.
Sequence of Mast/stem cell growth factor receptor Kit (Homo sapiens) (P10721 whole entry): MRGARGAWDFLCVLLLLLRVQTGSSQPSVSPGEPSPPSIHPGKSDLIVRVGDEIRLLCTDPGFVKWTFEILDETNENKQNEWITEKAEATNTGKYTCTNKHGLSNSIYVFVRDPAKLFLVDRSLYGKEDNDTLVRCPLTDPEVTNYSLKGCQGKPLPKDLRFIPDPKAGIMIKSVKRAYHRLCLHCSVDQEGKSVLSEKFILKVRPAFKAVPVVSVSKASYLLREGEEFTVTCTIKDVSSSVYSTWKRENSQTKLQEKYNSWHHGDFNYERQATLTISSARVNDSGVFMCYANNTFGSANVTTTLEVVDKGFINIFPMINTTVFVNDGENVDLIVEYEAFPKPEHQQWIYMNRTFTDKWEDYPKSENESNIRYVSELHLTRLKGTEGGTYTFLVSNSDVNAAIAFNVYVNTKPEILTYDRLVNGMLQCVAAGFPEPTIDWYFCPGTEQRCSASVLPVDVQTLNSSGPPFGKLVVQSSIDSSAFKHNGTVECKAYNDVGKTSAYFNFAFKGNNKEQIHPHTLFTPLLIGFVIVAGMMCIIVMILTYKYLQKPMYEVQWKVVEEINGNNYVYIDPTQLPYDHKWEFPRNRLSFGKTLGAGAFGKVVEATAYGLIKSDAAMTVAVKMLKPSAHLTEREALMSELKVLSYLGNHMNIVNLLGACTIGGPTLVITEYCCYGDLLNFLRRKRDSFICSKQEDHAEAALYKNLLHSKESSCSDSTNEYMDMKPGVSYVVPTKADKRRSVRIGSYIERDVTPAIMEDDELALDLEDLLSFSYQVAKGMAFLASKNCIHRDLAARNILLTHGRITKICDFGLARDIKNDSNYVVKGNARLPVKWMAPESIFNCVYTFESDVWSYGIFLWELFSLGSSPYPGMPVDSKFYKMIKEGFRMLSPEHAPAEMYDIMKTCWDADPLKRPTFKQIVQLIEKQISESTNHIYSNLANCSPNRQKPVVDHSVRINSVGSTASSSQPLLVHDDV
The target is the same in test [11]. The settings on record: at 1 µM.
Test [12] deals with Mast/stem cell growth factor receptor Kit (Homo sapiens), P10721 [D816V]. The following applies: at 0.1 µM.
Sequence of Mast/stem cell growth factor receptor Kit (Homo sapiens), P10721 [D816V] (P10721 whole entry D816V): as the sequence (P10721 whole entry) above, with D816V counted along it
For test [13] the test system is unchanged. The settings on record: at 1 µM.
Test [14] deals with Mast/stem cell growth factor receptor Kit (Homo sapiens), P10721 [T670I]. The settings on record: at 0.1 µM.
Sequence of Mast/stem cell growth factor receptor Kit (Homo sapiens), P10721 [T670I] (P10721 whole entry T670I): as the sequence (P10721 whole entry) above, with T670I counted along it
For test [15] the test system is unchanged. The settings on record: at 1 µM.
Test [16] concerns Mast/stem cell growth factor receptor Kit (Homo sapiens), P10721 [V560G]. The following applies: at 0.1 µM.
Sequence of Mast/stem cell growth factor receptor Kit (Homo sapiens), P10721 [V560G] (P10721 whole entry V560G): as the sequence (P10721 whole entry) above, with V560G counted along it
For test [17] the test system is unchanged. The settings on record: at 1 µM.
Test [18] concerns the target Tyrosine-protein kinase Lck (Homo sapiens) (UniProt P06239). The following applies: at 0.1 µM.
For test [19] the target is unchanged. The following applies: at 1 µM.
Test [20] deals with Leukocyte tyrosine kinase receptor (Homo sapiens) (UniProt P29376). The following applies: at 0.1 µM.
Sequence of Leukocyte tyrosine kinase receptor (Homo sapiens) (P29376 whole entry): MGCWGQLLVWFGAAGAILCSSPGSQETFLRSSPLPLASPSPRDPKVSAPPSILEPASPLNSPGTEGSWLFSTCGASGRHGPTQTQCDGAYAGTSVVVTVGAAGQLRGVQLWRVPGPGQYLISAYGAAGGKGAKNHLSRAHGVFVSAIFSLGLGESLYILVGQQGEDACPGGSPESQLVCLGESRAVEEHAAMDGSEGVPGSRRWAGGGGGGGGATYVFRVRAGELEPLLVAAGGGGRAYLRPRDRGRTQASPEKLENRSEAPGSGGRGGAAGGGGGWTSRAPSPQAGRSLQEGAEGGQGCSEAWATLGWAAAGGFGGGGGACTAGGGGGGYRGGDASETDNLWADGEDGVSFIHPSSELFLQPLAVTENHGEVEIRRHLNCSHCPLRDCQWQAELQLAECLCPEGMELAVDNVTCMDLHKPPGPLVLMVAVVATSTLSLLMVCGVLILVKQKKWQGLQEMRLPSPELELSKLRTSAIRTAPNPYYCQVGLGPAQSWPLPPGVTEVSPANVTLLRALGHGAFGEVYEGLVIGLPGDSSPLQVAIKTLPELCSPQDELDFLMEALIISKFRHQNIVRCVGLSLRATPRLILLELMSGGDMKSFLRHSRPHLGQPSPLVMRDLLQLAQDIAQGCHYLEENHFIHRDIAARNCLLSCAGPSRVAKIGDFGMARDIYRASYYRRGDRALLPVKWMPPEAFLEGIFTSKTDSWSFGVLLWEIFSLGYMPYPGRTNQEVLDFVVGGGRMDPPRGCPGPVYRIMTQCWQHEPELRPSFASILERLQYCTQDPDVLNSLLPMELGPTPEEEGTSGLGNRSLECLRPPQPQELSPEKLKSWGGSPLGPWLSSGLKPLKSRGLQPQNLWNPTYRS

Sequence of Tyrosine-protein kinase Lck (Homo sapiens) (P06239 2-509 limits assumed): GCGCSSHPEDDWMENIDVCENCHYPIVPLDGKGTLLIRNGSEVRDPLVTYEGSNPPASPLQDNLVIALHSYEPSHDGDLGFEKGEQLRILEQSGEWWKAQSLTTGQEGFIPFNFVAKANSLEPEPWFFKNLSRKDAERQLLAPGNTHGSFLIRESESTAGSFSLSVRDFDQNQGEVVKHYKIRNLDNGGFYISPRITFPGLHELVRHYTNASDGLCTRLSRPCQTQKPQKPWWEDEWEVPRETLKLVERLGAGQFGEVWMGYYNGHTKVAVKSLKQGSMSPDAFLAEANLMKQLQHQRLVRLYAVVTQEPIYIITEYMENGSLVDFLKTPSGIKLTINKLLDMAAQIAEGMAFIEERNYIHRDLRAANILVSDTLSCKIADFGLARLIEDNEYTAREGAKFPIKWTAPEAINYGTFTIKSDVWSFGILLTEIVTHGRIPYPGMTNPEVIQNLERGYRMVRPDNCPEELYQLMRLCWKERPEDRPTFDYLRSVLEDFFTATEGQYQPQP

By inhibition is commonly meant the change of the read-out against control, counted positive when it falls. Consider `Cc1ccc2c(-c3ccnc(Nc4cccc(C(F)(F)F)c4)n3)c(-c3ccccc3)nn2n1`, for which the inhibition was 1.69% in test [1]; 6.27% in test [2]; 4.74% in test [3]; 1.01% in [4]; 2.03% in test [5]; -1.71% in [6]. In addition, the inhibition in test [7] is -2.26%; in test [8], 17.7%; in test [9] it was 69.3%; in test [10], 9.72%; in test [11], 47.6%; in [12], 0.01%. Besides, the inhibition was 6.47% in test [13]; 2.51% in test [14]; 3.44% in test [15]; 2.8% in test [16]; 10.7% in test [17]; 8.54% in test [18]. Moreover, the inhibition came out at 42% in test [19] and 4.14% in test [20].

For `Cc1ccc(NC(=O)CC2CC2)cc1-c1ccc(C(=O)NCC2CC2)cc1`, the inhibition in [1] was 1.47%; in test [2], 1.27%; in test [3] it was 6.97%; in test [4], 1.47%; in test [5], 5.47%; in [6], -0.78%. Also, the inhibition in [7] is 2.17%; in [8], 9.88%; in test [9], 12.3%; in test [10], 3.18%; in test [11], 5.34%; in [12] it was 4%. Besides, the inhibition in test [13] came out at 3.9%; in test [14] it was 2.39%; in test [15], 3.24%; in test [16] it was 1.38%; in test [17], 2.75%; in test [18], 1.18%. The inhibition in [19] turned out to be 3.82%; in test [20] it was 4.18%.

Regarding `O=C1Nc2ccccc2/C1=C/Nc1ccc2[nH]c(=O)[nH]c2c1`, the inhibition in test [1] was 5.35%; in [2] it was 3.96%; in test [3], 20.8%; in test [4], 1.12%; in [5] it was 1.93%; in [6], -1.44%. Further, the inhibition was 8.66% in [7]; 13.7% in test [8]; 48.1% in [9]; 84.4% in [11]; 3.67% in test [12]; 10.1% in [13]. The inhibition in test [14] was 13.6%; in test [15] it was 71.7%; in test [16] it was -0.78%; in test [17] it was 21.8%; in [18], 3.64%; in [19], 11.9%. Further, in [20], the inhibition amounted to 5.48%.

Regarding `Nc1nccc(C#Cc2cncnc2Nc2ccc(OCc3cccc(F)c3)c(Cl)c2)n1`, the inhibition in test [1] turned out to be 3.09%; in test [2] it was 2.03%; in [3], 2.27%; in [4] it was 1.73%; in test [5], 1.57%; in [6], 0.41%. Besides, the inhibition in [7] is 4.42%; in test [8] it was 6.4%; in test [9], 10.6%; in test [10] it was 3.65%; in test [11] it was 2.68%; in test [12], 3.2%. In addition, the inhibition in test [13] is 2.1%; in [14], 1.97%; in test [15] it was 1.54%; in test [16] it was -1.72%; in test [17], 1.13%; in test [18], 1.54%. Further, the inhibition in [19] turned out to be 8.03%; in test [20], 3.49%.

Turning to `O=C(Nc1ccc(Oc2ccc3[nH]c(NC(=O)c4ccco4)nc3c2)cc1)Nc1cc(C(F)(F)F)ccc1F`, the inhibition is 0.22% in [1]; -1.24% in test [2]; 0.27% in test [3]; 1.11% in test [4]; 7.23% in test [5]; -3.43% in [6]. The inhibition in [7] was -2.59%; in [10], 30.5%; in test [11], 92.1%; in [12] it was -0.77%; in test [13] it was -1.72%; in test [14], 12.6%. The inhibition in test [15] was determined as 79.5%; in test [16], 25.1%; in test [17] it was 72.9%; in test [18] it was 1%; in test [19], 38.8%; in test [20], 0.05%.

As for `Cc1ccc2c(-c3ccnc(Nc4ccc5c(c4)OCCO5)n3)c(-c3ccc(C(F)(F)F)cc3)nn2n1`, the inhibition in test [1] was 1.1%; in test [2] it was 1.09%; in test [3] it was 1.09%; in test [4], 0.16%; in test [5], -1.16%; in test [6] it was -2.23%. The inhibition in test [7] was 1.23%; in [8] it was -0.67%; in test [9] it was 2.81%; in test [10], -0.52%; in test [11], 2.39%; in test [12], -1.16%. For the same compound, the inhibition in test [13] is 0.16%; in test [14] it was -0.41%; in test [15] it was -0.07%; in test [16] it was 0.29%; in test [17], 0.88%; in [18], 1.9%. Moreover, the values for the inhibition in test [19] and in [20] were 8.08% and 0.85%, respectively.

On to `COC(=O)Nc1nc2cc(Oc3ccc(NC(=O)Nc4cccc(Br)c4)cc3)ccc2[nH]1`, for which the inhibition was 1.87% in test [1]; 5.36% in test [2]; 11.8% in test [3]; 1.09% in test [4]; 3.06% in test [5]; -0.45% in test [6]. For the same compound, the inhibition in test [7] was found to be 1.27%; in test [10] it was 84.5%; in [11], 100%; in test [12], 2.97%; in [13], 4.47%; in test [14], 33%. Further, the inhibition was determined as 56.8% in [15]; 69.5% in [16]; 86.4% in test [17]; 5% in test [18]; 10.5% in test [19]; 3.48% in test [20].
